PubChem BioAssay (NCI)
The panel holds about 79,000 compounds, 15% with a hit somewhere; the sample as a whole holds those more often. Values without a mark were called inactive. The source made the active and inactive calls. Rule as the data show it: active = growth inhibition above about 70%; inactive = the rest.

How the values were obtained:
[1] = NCI Yeast Anticancer Drug Screen. Data for the rad50 strain (AID 155);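 also: 0% = growth of vehicle-only cultures of the same strain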; details: S. cerevisiae rad50 strain growth inhibition, hits give high values
Procedure, shortened: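 Compounds were tested on a yeast strain with an engineered DNA damage repair alteration; the reported value is growth inhibition normalised to vehicle treatment.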

[2] = NCI Yeast Anticancer Drug Screen. Data for the mec2-1 strain (AID 157); details: S. cerevisiae mec2-1 strain, hits give high values
Procedure, shortened: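 Readout is yeast growth inhibition, normalised to vehicle-treated controls, in the mec2-1 strain exposed to compound.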

[3] = NCI Yeast Anticancer Drug Screen. Data for the sgs1 mgt1 strain (AID 161);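 also: 0% = growth of cultures given vehicle only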; details: S. cerevisiae sgs1 mgt1 strain, hits give high values
Procedure, shortened: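 Compounds are added to genetically altered yeast, and growth is compared with cultures given vehicle alone to give percent inhibition.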

[4] = NCI Yeast Anticancer Drug Screen. Data for the cln2 rad14 strain (AID 165);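 also: 0% = growth equal to vehicle treated cultures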; details: S. cerevisiae cln2 rad14 strain, hits give high values
Procedure, shortened: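 Relative to vehicle controls, growth inhibition of compound-treated cln2 rad14 yeast was recorded.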

[5] = NCI Yeast Anticancer Drug Screen. Data for the bub3 strain (AID 167); details: S. cerevisiae bub3 mutant strain, hits give high values
Procedure, shortened: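 Growth of a checkpoint-deficient yeast mutant is measured after compound exposure. Values represent inhibition relative to vehicle.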

[6] = NCI Yeast Anticancer Drug Screen. Data for the mlh1 rad18 strain (AID 175); details: S. cerevisiae mlh1 rad18 strain growth inhibition, hits give high values
Procedure, shortened: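 Test agents were incubated with a yeast strain of defined genotype (DNA damage repair defect). Inhibition of growth was derived by comparison with vehicle-exposed cultures.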

[7] = at 5.0 µM (retest, dose inferred, filed as 0.5)
[8] = at 50.0 µM (retest, dose inferred, filed as 5.0)

| SMILES | growth inhibition [1, 7] [%] | growth inhibition [1, 8] | growth inhibition ([1]; at 50.0 µM) | growth inhibition [2, 7] [%] | growth inhibition [2, 8] | growth inhibition ([2]; at 50.0 µM) | growth inhibition [3, 7] | growth inhibition [3, 8] | growth inhibition ([3]; at 50.0 µM) | growth inhibition [4, 7] [%] | growth inhibition [4, 8] | growth inhibition ([4]; at 50.0 µM) | growth inhibition [5, 7] [%] | growth inhibition [5, 8] | growth inhibition ([5]; at 50.0 µM) | growth inhibition [6, 7] [%] | growth inhibition [6, 8] | growth inhibition ([6]; at 50.0 µM) |
| --- | --- | --- | --- | --- | --- | --- | --- | --- | --- | --- | --- | --- | --- | --- | --- | --- | --- | --- |
| O=C(Nc1cccc(C(F)(F)F)c1)c1cc(Br)cc(Br)c1O | 38 | 87% (active) | 83.2% (active) | 37 | 80% (active) | 62.6% | 44% | 85% (active) | 77% (active) | 45 | 75% (active) | 67.5% | 44 | 83% (active) | 69.3% | 52 | 95% (active) | 64.1% |
| OCCc1cccc2ccc3ccccc3c12 | 0 | 62% | 85.9% (active) | -1 | 55% | 92.8% (active) | -4% | 59% | 94.2% (active) | -1 | 59% | 88.2% (active) | 1 | 66% | 90.4% (active) | 2 | 66% | 91.8% (active) |
| O=C(O)C(=O)Cc1ccc(O)cc1 | -18 | -30% | 68.2% | -20 | -25% | 12.7% | -10% | -26% | 57% | -5 | 7% | 49.1% | -24 | -20% | 70.7% (active) | -48 | -69% | 61% |
| CCC(=O)c1cc2ccccc2c2ccccc12 | 4 | 44% | 66.3% | 0 | 20% | 39% | 0% | 40% | 37.3% | -3 | 0% | 9.9% | 5 | 74% (active) | 75.8% (active) | -2 | 61% | 41.5% |
| CCOC(=O)CC[P+](Cc1ccccc1)(c1ccccc1)c1ccccc1 | -32 | 14% | 64.9% | 0 | 0% | -1.5% | 2% | 3% | 12.7% | 4 | -2% | -15.4% | 1 | 4% | 18.4% | 7 | 21% | 11% |
| CCN(CC)CCOc1c(Cl)c(Cl)c(Cl)c(Cl)c1Cl | 23 | 62% | 71.7% (active) | 15 | 77% (active) | 57.5% | 20% | 88% (active) | 86.8% (active) | -1 | 80% (active) | 48.5% | 1 | 56% | 64.2% | 7 | 80% (active) | 71.8% (active) |
| CCCCCCCCCCCCCCCC(=O)N1CC[N+](C)(C)CC1 | 34 | 99% (active) | 99.3% (active) | 5 | 100% (active) | 99.6% (active) | 73% (active) | 99% (active) | 60% | 5 | 99% (active) | 98.2% (active) | 16 | 99% (active) | 99.2% (active) | -34 | 99% (active) | 99.5% (active) |
| O=C(OCCCN1CCCC1)C(c1ccccc1)C1CCCCC1 (configuration not stated) | 20 | 67% | 63.8% | 9 | 87% (active) | 52.4% | 23% | 91% (active) | 85.9% (active) | 13 | 81% (active) | 79.8% (active) | 33 | 91% (active) | 54.4% | 42 | 95% (active) | 80.2% (active) |
| CNC(=O)N(C1=NCC(C)S1)c1ccc(C)c(C)c1 (configuration not stated) | -13 | 97% (active) | 63.9% | -21 | 98% (active) | 74.9% (active) | -36% | 95% (active) | 71.8% (active) | -17 | 76% (active) | 57.2% | -22 | 98% (active) | 79.2% (active) | -17 | 89% (active) | 69% |
